Compound activity (PubChem)
In the library only some 9.9% were active in any assay of this set; here they are far more common.
Tau fibril ThT – tau fibrillization inhibition (ThT binding); P10636; recombinant tau K18 P301L, heparin-induced fibrillization, ThT fluorescence; Potency, µM (highest dose often 57.4 µM), most hits filed as inhibitors; 2.1% of 270,000 active; active = well fitted curve in the direction sought with a large enough effect; inconclusive = small, poorly fitted or top-dose-only effect, or another doubt; inactive = no such curve, though single readings can be large; an effect the other way counts as inactive or inconclusive; note: nearly all actives have a fitted effect of over 55% in size
Target sequence (P10636 561-689 P618L limits assumed): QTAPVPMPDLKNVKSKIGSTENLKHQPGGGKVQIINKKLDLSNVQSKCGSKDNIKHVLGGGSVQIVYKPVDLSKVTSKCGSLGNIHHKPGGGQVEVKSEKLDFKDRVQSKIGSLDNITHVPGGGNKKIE
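Aggregation was driven by heparin (20 uM final) acting on recombinant tau […] bearing P301L in 100 mM sodium acetate pH 7; fibrils were detected with Thioflavin T.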
Tau fluor counter – counter-screen for tau fibril formation inhibitors; tau K18 P301L (four-repeat tau fragment) Alexa594 fluorescence, heparin fibrillization; AID 1463; 0.93% of 280,000 active; Potency, µM (top dose mostly 57.7 µM); active = well fitted curve in the direction sought with a large enough effect; inconclusive = small, poorly fitted or top-dose-only effect, or another doubt; inactive = no such curve, though single readings can be large; an effect the other way counts as inactive or inconclusive; note: nearly all actives have a fitted effect of over 55% in size
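Human K18 P301L tau (15 uM unlabeled plus 0.24 uM Alexa 594-labeled, final) in 100 mM sodium acetate pH 7 was mixed with compound and 20 uM heparin and incubated 6 hr at 37 C.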
Tau FP inhib – inhibitors of human tau fibril formation; Potency, µM (series often up to 57.7 µM), usual class: inhibitors; 0.39% of 280,000 active; P10636; K18 P301L tau heparin fibrillization, Alexa594 FP, 6 h; active = well fitted curve in the direction sought with a large enough effect; inconclusive = small, poorly fitted or top-dose-only effect, or another doubt; inactive = no such curve, though single readings can be large; an effect the other way counts as inactive or inconclusive; note: nearly all actives have a fitted effect of over 55% in size
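Steps: dispense K18 P301L tau (15 uM plus 0.24 uM Alexa 594 tracer, final) in pH 7 sodium acetate; add compound; add heparin (20 uM final); incubate 6 hr, 37 C; add ThT (30 uM final); after 1 hr ambient, read FP.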
KDM4E inh – blocks human JMJD2E demethylase activity. 1.6% of 230,000 active. JMJD2E catalytic domain, FDH-coupled NADH fluorescence (FDH is formaldehyde dehydrogenase). Potency, µM (top dose mostly 57.1 µM), most hits filed as inhibitors. B2RXH2; note: nearly all actives have a fitted effect of over 50% in size
Target sequence (B2RXH2 1-337 limits assumed): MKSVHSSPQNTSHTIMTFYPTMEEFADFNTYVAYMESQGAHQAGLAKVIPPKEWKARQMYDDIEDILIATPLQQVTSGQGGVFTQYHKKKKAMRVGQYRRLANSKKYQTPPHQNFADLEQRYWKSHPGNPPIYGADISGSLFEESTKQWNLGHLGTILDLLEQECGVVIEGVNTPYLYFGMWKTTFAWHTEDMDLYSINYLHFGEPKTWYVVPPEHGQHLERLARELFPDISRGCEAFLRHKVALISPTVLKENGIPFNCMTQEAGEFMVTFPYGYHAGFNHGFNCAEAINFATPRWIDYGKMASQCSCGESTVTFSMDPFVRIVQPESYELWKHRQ
HPGD inh – HPGD (human) dehydrogenase inhibition; P15428; purified HPGD, NADH fluorescence kinetic, PGE2 substrate; Potency, µM, most hits filed as inhibitors; 4.3% of 150,000 active
Target sequence (P15428 whole entry, looked up): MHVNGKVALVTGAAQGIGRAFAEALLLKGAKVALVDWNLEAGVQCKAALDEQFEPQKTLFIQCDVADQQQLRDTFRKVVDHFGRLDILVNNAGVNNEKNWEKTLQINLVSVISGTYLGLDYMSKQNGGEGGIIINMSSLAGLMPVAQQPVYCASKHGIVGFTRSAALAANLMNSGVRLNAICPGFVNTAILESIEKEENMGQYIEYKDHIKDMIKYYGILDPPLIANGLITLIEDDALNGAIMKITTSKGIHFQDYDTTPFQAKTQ
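NADH formation kinetics: reaction with 30 uM PGE2 and 1 mM NAD+ (final), 20 nM enzyme, Tris-HCl pH 8 with Tween 20, after 15 min compound preincubation at room temperature. Fluorescence change, last versus first of five reads.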
ALDH1A1 inh – ALDH1A1 (human) enzyme inhibition; Purified ALDH1A1, NADH fluorescence, propionaldehyde substrate; Potency, µM (highest dose often 75.3 µM), actives largely listed as inhibitors; 7.3% of 220,000 active; AID 1030
Hits are given with their value; i = inactive; ? = inconclusive; nt = no result shown; ! = not confirmed by another sample; [ ] = another dose, or the depositor's remark. Unless noted, calls come from the whole dose curve; as a rule, active = well fitted inhibition curve with a large enough effect (not every such curve was filed as active); inconclusive = small, poorly fitted or top-dose-only effect, or another doubt; inactive = no such curve, though single readings can be large or run the other way.

SMILES	Tau fibril ThT	Tau fluor counter	Tau FP inhib	KDM4E inh	HPGD inh	ALDH1A1 inh
COC(=O)CCC(=O)OC1(C)C(=O)C=C2C=C(C3CC3)N(c3cccc(C#N)c3)C=C2C1=O (stereo unspecified)	?	i[11.6 µM]	i[11.6 µM]	?	?	i[13.5 µM]
COc1ccc(C2=NN(C(C#N)c3ccc(OC)cc3)C(c3ccccc3)C2)cc1 (stereo unspecified)	?	i	i	?	i	22µM
Cc1ccc(Cn2c(CCNC(=O)C(C)C)nc3ccccc32)cc1	i	i	i	nt	nt	nt
O=C1Nc2ccc([N+](=O)[O-])cc2C1(O)N1CCCCC1 (stereo unspecified)	i	i	i	i	i	i
N#CCC(=O)N/N=C/c1cc(-c2ccccc2)n(-c2ccc(Cl)cc2)c1-c1ccccc1	i	i	i	?	nt	?
CCOC(=O)c1ccc(NC(=O)c2cn(-c3ccccc3)nc2-c2ccc(Br)cc2)cc1	i	?	17.8µM	nt	nt	nt
O=C(NCc1cccs1)C1CCN(S(=O)(=O)c2ccccc2F)CC1	i	i	i	i	nt	nt
CCCCC(=O)NC(=S)Nc1cccc(NC(=O)c2ccco2)c1	i	i	i	i	i	?
C=CCOC(=O)C1=C(C)NC(SCC(=O)Nc2nccs2)=C(C#N)C1c1ccc(Cl)cc1 (stereo unspecified)	i	10µM[quencher]	?	?	i	?
O=C1c2ccccc2C(=O)N1c1ncn[nH]1	i	i	i	i	nt	i
Cc1ccc(S(=O)(=O)Nc2cc(C(=O)NCCN(C)C)ccc2N2CCCCC2)cc1	i	i	i	?	i	15.8µM
Cc1ccc(CNC(=O)c2c[nH]n3c(=O)c(Cc4ccc(F)cc4Cl)c(C)nc23)cc1	28µM	?	i	nt	nt	nt
O=C(NCCc1ccccc1)C1CCN(S(=O)(=O)c2cccs2)CC1	i	i	i	i	i	10µM
CCCN(CCC)C(=O)CSc1nc2n[nH]c(C)c2c(=N)n1-c1ccc(OC)cc1	i	i	i	i	i	?
O=C(CSc1ccc(Cl)cc1)N1CCN(c2ccc([N+](=O)[O-])cc2Cl)CC1	?	?	i	i	i	20µM
CCOC(=O)C1CCN(c2ncnc3c2nnn3C)CC1	i	i	i	nt	nt	nt
O=C1CC(c2ccc(Cl)cc2)SC(N(c2ccccc2)c2ccccc2)=N1 (stereo unspecified)	i	i	i	?	i	i
CCOC(=O)CCC(=O)Nc1ccc(S(=O)(=O)N2CCCCC2)cc1	i	i	i	i	nt	i
O=C(O)c1cc([N+](=O)[O-])ccc1NCCCc1ccccc1	3.5µM	i	i	i	i	i
Cc1nc(NC(=O)COC(=O)C(NC(=O)c2ccco2)C(C)C)c(Cl)cc1Cl (stereo unspecified)	i	i	i	i	i	25µM
Cc1nc(SCn2nnc3ccccc3c2=O)nc(C)c1C	i	i	i	i	14.1µM	?
COc1ccc(OC)c(-c2cc(C(=O)Nc3ccc(F)cc3F)no2)c1	i	i	i	?	nt	?
COc1ccc(C(c2nnnn2Cc2ccccc2)N2CCN(c3nc4ccccc4s3)CC2)cc1OC (stereo unspecified)	i	i	i	i	i	i
Cc1[nH]n(-c2ccccc2)c(=S)c1C=Nc1cccc([N+](=O)[O-])c1	22µM	i	?	5.6µM	8.9µM	5.6µM
Cc1ccc2cc(C#N)c(N3CCN(C)CC3)nc2c1	i	i	i	?	i	i
SMILES	Tau fibril ThT	Tau fluor counter	Tau FP inhib	KDM4E inh	HPGD inh	ALDH1A1 inh
Cc1cc(C)c2c(CC(=O)Nc3cc(C(F)(F)F)ccc3Cl)coc2c1	i	i	i	nt	nt	nt
Cc1noc(C)c1S(=O)(=O)NCCc1csc2nc(-c3ccc(F)cc3)nn12	i	i	?	nt	nt	nt
CCOc1cc(NC2CS(=O)(=O)CC2O)c(OCC)cc1NC(=O)c1ccccc1 (stereo unspecified)	i	i	i	i	i	13µM
COc1ccc(O)c(C(=O)CC(=O)c2ccc(F)cc2)c1	?	?	i	?	i	i
CCCCOC(=O)c1ccc(NC(=O)C(=O)NCc2ccco2)cc1	i	i	i	?	nt	i
CSC(=NC#N)N1CCN(c2ccc([N+](=O)[O-])cc2)CC1	2µM	i	i	i	nt	17.8µM
Cc1cc(Br)cc2c(C(=O)OCC(=O)c3ccccc3)cc(-c3ccccc3)nc12	i	i	i	nt	nt	nt
Cc1ccc(CNC(=O)CCCCCn2c(=O)c3sccc3n(CC(=O)C(C)(C)C)c2=O)cc1	i	i	i	nt	nt	nt
COc1cc(C(=O)NCc2ccncc2)cc(OC)c1OC	i	i	i	i	nt	i
O=C(Nc1nnc(S(=O)(=O)N2CCCC2)s1)c1ccc(F)cc1	?	?	i	nt	nt	nt
N#C/C(=C\c1ccc2c(c1)OCO2)C(N)=S	i	i	i	i	nt	i
Cc1ccc(-c2cc(C(=O)OCC(=O)c3ccccc3)c3cccc(Cl)c3n2)cc1	i	i	?	nt	nt	nt
CCOc1ccc(/C=C(\C#N)C(=O)Nc2sc3c(c2C(=O)OC)C(C(=O)OC)CC3)cc1OC (stereo unspecified)	3.16µM	i	?	nt	nt	nt
COCCNC(=O)CN(CCc1ccccc1)S(=O)(=O)c1ccc(OC)cc1	i	i	i	i	i	?
Cc1cc(C=O)c(C)n1-c1ccc(N2CCOCC2)c([N+](=O)[O-])c1	i	i	i	i	nt	2.5µM
CCN(CC(=O)NCc1ccc(F)cc1)CC(=O)Nc1ccc(S(=O)(=O)N2CCCC2)cc1	i	i	i	i	nt	11µM
Nc1[nH]n2c(=O)cc(-c3ccccc3)nc2c1N=Nc1ccc(S(N)(=O)=O)cc1	2.24µM	?	i	i	nt	i
Cc1ccccc1OCCCC(=O)NCc1ccco1	i	i	i	i	25.1µM	i
Clc1ccc(Cn2ncc3c(NCc4ccccc4)ncnc32)c(Cl)c1	i	i	i	i	20µM	?
CCCCCC(=O)Nc1nc(C)c(-c2csc(Nc3cc(Cl)ccc3OC)n2)s1	?	?	i	i	?	?
O=C(Nc1noc2ccccc12)c1ccc(F)cc1	i	i	i	nt	nt	nt
COc1ccc(NC(=S)NNC(=O)c2cccs2)cc1	i	i	i	i	i	?
Cc1sc2nc(SCC(=O)NCc3ccco3)n(C)c(=O)c2c1C	i	i	i	i	i	i
Cc1cccc(OCCc2c(C)[nH]c(=S)[nH]c2=O)c1	i	i	i	i	nt	17.8µM
CC(C)CNS(=O)(=O)c1ccc(CCC(=O)NCc2ccco2)cc1	?	i	?	i	i	2µM
SMILES	Tau fibril ThT	Tau fluor counter	Tau FP inhib	KDM4E inh	HPGD inh	ALDH1A1 inh
Cc1ccc(SCc2[nH]nc3c2C(C(C)C)C(C#N)=C(N)O3)cc1 (stereo unspecified)	i	i	i	i	i	i
O=C1Nc2cc(Cl)cnc2N2CCCC12 (stereo unspecified)	14µM	?	?	?	?	?
CCC(=O)Nc1nc2cc(OC)ccc2s1	i	i	i	i	i	i
CCOC(=O)c1c(NC(=O)/C=C/C(=O)O)sc(C)c1-c1ccc(Cl)cc1	32µM	i	?	i	nt	20µM
Cc1ccc(C(=O)CNc2cccc(Cl)c2)cc1	i	i	i	i	i	22.4µM
CN1CCCC[C@@H]1CCN1c2ccccc2Sc2ccc(S(C)=O)cc21 (stereo partly specified)	nt	nt	nt	i	3.16µM!	i
Cc1ccc(-c2cc(C(=O)N3CCCc4ccccc43)no2)cc1	?	i	i	i	nt	?
Cc1ccc(SCCNC(=O)c2cccc([N+](=O)[O-])c2C)cc1	i	i	i	i	25µM	?
C#CCSc1n[nH]c(-c2ccco2)n1	i	i	i	i	?	i[13.5 µM]
